DT40 TDP1 no CPT = qHTS for Inhibitors of human tyrosyl-DNA phosphodiesterase 1 (TDP1): qHTS in cells in absence of CPT; DT40 Tdp1-/- hTDP1 cells, no CPT, ATP luminescence, 48 h; Potency, µM (titrated, usually from 46.2 µM), without a hit: at the top dose activity change, negative = growth inhibition, hits mostly inhibitors; hit rate 15% among 420,000; further: potency means the concentration at half of the fitted maximal effect; nearly all actives have a fitted effect of over 55% in size
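No-CPT arm: Tdp1-/-;hTDP1 DT40 cells (400/well) plus compounds, incubated ≥48 hr at 37 °C. Readout CellTiter-Glo luminescence.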
TDP1 cell CPT = growth inhibition of DT40 Tdp1-/-;hTDP1 cells with camptothecin (screen for TDP1 inhibitors); Potency, µM (series often up to 46.2 µM), without a hit: top-dose activity change, negative = growth inhibition, hits mostly inhibitors; AID 686979; hit rate 12% among 420,000; chicken DT40 Tdp1-/-;hTDP1 cells + 20 nM CPT, ATP luminescence, 48 h; further: potency means the concentration at half of the fitted maximal effect; nearly all actives have a fitted effect of over 55% in size
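Chicken DT40 Tdp1-/- cells complemented with human TDP1, 400 cells/well, exposed to compounds plus 20 nM camptothecin for at least 48 h at 37 C; viability read as ATP content by CellTiter-Glo luminescence.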
HT1080NT lethal = kills 2HG-producing HT-1080-NT fibrosarcoma cells; HT-1080-NT fibrosarcoma viability, CellTiter-Glo ATP luminescence, 48 h; Potency, µM (series often up to 46.1 µM), for inactives: top-dose activity, negative = less viability, usual class: cytotoxic; hit rate 1.6% among 360,000; AID 686970;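 further: NT is the 2HG producing partner of a matched IDH1 knockdown line; potency means the concentration at half of the fitted maximal effect; 0% = DMSO-treated cells and -100% = media-only wells without cells; nearly all actives have a fitted effect of over 55% in size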
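HT-1080-NT fibrosarcoma cells (2HG-overproducing), 750 cells/well in RPMI with 5% FBS, dosed after 2 h and incubated 48 h at 37C. CellTiter-Glo luminescence normalized to DMSO and no-cell wells; concentration-response curves fitted and classed.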
HT1080 IDH1KD tx = toxicity to HT-1080 IDH1 knockdown cells (counter line). AID 686971. Potency, µM (series often up to 46.1 µM), for inactives: at the top dose activity, negative = toxicity, actives largely listed as cytotoxic. hit rate 2% among 360,000. HT-1080 IDH1 knockdown viability, ATP luminescence, 48 h;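 further: potency means the concentration at half of the fitted maximal effect; 0% = DMSO wells and -100% = cell-free medium wells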
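Assay cells: HT-1080 with IDH1 knockdown, 750 per well, RPMI/5% FBS. Exposure: 48 h at 37 °C following 2 h pre-incubation. Read: CellTiter-Glo luminescence; fitted concentration-response, curve class assigned.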
IL-1B inflam inh = blocks inflammasome-driven IL-1 beta release; AID 743279; activity change, % at 57.5 µM; THP-1 LPS/ATP IL-1B secretion, AlphaLISA, 16 h; stronger effect = lower value; hit rate 4.7% among 360,000; in the data active means activity change below about -50%; inconclusive means mostly about -30% to -49%
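THP-1 cells pretreated 1 hr with compounds (up to 57.5 uM final), then stimulated with LPS (250 ng/mL final) plus ATP (1.25 mM final); secreted IL-1B measured by AlphaLISA after 16 hr, decreased signal indicating inhibition.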
An asterisk follows results filed as active; ? = inconclusive; . = not tested or not shown; [ ] = remark or other dose. Sampled rows, rich in hits. Any-hit rate of the full collection: about 19%. Unless noted, the call rests on the fitted dose curve; in most records, active means well fitted curve in the direction sought with a large enough effect; inconclusive means small, poorly fitted or top-dose-only effect, or another doubt; inactive means no such curve, though single readings can be large; an effect the other way counts as inactive or inconclusive. Unless noted, on the % scale 0 is the no-effect control and ±100 the full control effect.

SMILES | DT40 TDP1 no CPT | TDP1 cell CPT | HT1080NT lethal | HT1080 IDH1KD tx | IL-1B inflam inh
O=C(Cn1ncc2c3ccccc3n(Cc3ccccc3F)c2c1=O)NCCCc1ccccc1 | 18µM* | ? | . | . | .
COc1cc(/C=N/N2CCCCC2)cc(OC)c1O | 18µM* | 18µM* | -22% | 0% | 44
COc1ccc(/C=N/NC(=O)c2ccn[nH]2)cc1COc1ccc(F)cc1 | ? | 16µM* | -9% | -18% | 163
CCN(CC)S(=O)(=O)c1ccc2[nH]c(=O)cc(C(=O)NCc3ccccc3)c2c1 | 0% | -22% | 2% | 5% | 3
CC(C)CNc1ncnc2[nH]ncc12 | -23% | -14% | -4% | -1% | 37
COc1ccc(C2c3ccc(O)cc3Oc3ncn4nc(-c5ccccn5)nc4c32)cc1 (centres undefined) | -9% | -13% | -12% | ? | 24
COc1ccccc1NC1=C(Cl)C(=O)N(c2ccccc2)C1=O | 3% | 7% | 7% | 19% | 23
Cc1ccccc1-n1c(SC(C)C(=O)N2CCN(C)CC2)nc2ccccc2c1=O (centres undefined) | -21% | -22% | -3% | -2% | -20
O=C(NCc1cccnc1)c1csc([C@H]2C[C@H](O)[C@@H](CO)O2)n1 | 7% | -7% | 25% | 11% | 31
Cc1ccc([C@H]2C[C@H](O)[C@@H](n3cc(-c4ccc(F)cc4)nn3)CN2C(=O)c2cccs2)cc1 | 18µM* | ? | ? | -23% | -11
O=C(NCCc1c[nH]c2ccccc12)C(=O)NCC1OCCN1S(=O)(=O)c1ccc(F)cc1 (centres undefined) | ? | ? | 0% | 1% | 14
COc1ccc(-c2cc(C(=O)NCc3ccco3)c3ccccc3n2)c(OC)c1 | ? | ? | -6% | 2% | 15
CC1=NN(C(=O)c2ccoc2C)C(O)(C(F)(F)F)C1 (centres undefined) | 2.3µM* | 2.9µM* | 14% | 3% | -2
CCCCOc1ccc(Br)cc1/C(C)=N/NC1=NCCN1 | 4.1µM* | 4.6µM* | 8.2µM* | 6.5µM* | -113*
CC(=O)Nc1ccc(S(=O)(=O)Nc2nc3ccccc3nc2Nc2ccc3ccccc3c2)cc1 | ? | ? | -8% | -5% | 11
CCN1CCN(c2cc(SC(C)C)nc(-c3ccc(OC)cc3)n2)CC1 | ? | 23µM* | -18% | -19% | -82*
CCOC(=O)c1c(S(=O)(=O)Nc2cccc(-c3ccno3)c2)c(C)n(C)c1C | -14% | 1% | 10% | -8% | 10
COc1ccc(CC(CC(=O)O)C(=O)Nc2ccc(OC)cc2)cc1 (centres undefined) | -1% | -1% | 0% | -7% | 0
CC(C)(C)OC(=O)NCCCC[C@H](NC(=O)c1[nH]cnc1C(=O)Nc1ccc(Cl)cc1)C(=O)OC(C)(C)C | 16µM* | ? | ? | ? | -58*
N#Cc1cc2cc3ccccc3nc2n2c(=O)c3ccccc3nc12 | -20% | -10% | 23% | 16% | -16
O=C(CC(c1cccs1)N1Cc2ccccc2C1=O)Nc1ccc(F)c(Cl)c1 (centres undefined) | ? | -32% | . | . | .
CCc1cccc(NC(=O)Cn2c(=O)ccc3cc(S(=O)(=O)N4CCC(C)CC4)ccc32)c1 | 16µM* | 18µM* | . | . | .
Oc1ccc(F)c(CN2CCN(c3ncc(Cc4ccccc4)cn3)CC2)c1 | 26µM* | ? | ? | ? | 22
CC(C)CNc1nc(Oc2ccc(=O)n(C)n2)nc(N2CCOCC2)n1 | -8% | -20% | 11% | -5% | 5
Cc1[nH]n(-c2cccc(Cl)c2)c(=O)c1-c1ccccc1 | ? | -6% | ? | -24% | 0
SMILES | DT40 TDP1 no CPT | TDP1 cell CPT | HT1080NT lethal | HT1080 IDH1KD tx | IL-1B inflam inh
Cc1ccc(-n2ncc3c(N(C)C)ncnc32)cc1Cl | ? | -23% | . | . | .
COc1ccc(CNC(=O)c2c(Nc3ccccc3C)sc(C(=O)c3ccccc3)c2N)cc1 | 5.2µM* | ? | . | . | .
CCOc1ccccc1N=c1oc2cc(O)ccc2cc1C(=O)NCC1CCCO1 (centres undefined) | ? | 11µM* | ? | ? | 0
COc1ccc(C(=O)COc2cccc(NC(=O)c3ccco3)c2)cc1 | 18µM* | ? | 8% | 14% | 2
O=C(C(c1ccccc1)c1ccccc1)N1CCC(c2nc(-c3ccccc3Cl)no2)CC1 | ? | 23µM* | ? | -4%[9.24 µM] | -13
CC(=O)Nc1ccc(NC(=O)c2cc(-c3ccccc3)nc3ccccc23)cc1 | 12µM* | ? | -21% | -15% | -18
COc1ccccc1N1CCN(/N=C/c2ccc(O)c(O)c2)CC1 | 9.2µM* | 18µM* | -9% | ? | 9
COc1ccc(-c2cn3c(n2)sc2cc(C(=O)NC4CCCCC4)ccc23)cc1 | -24% | ? | . | . | .
N/C(=N\NC(=O)c1cccs1)c1cc2cc(Cl)ccc2oc1=O | -5% | -24% | -4% | -1% | ?
Cc1cc(Nc2cccc(Cl)c2)nc2ccc(NC(=O)c3cccnc3)cc12 | 8.2µM* | 13µM* | . | . | .
COc1ccccc1NS(=O)(=O)c1ccc2oc(SCC(C)=O)nc2c1 | ? | -6% | -3% | -15% | 16
Cc1ccc(C(=O)OCC(=O)N2c3ccccc3NC(=O)C2(C)C)cc1S(=O)(=O)N1CCCCC1 | 15µM* | ? | -19% | -19% | -19
COC1(NS(=O)(=O)c2ccc(Br)cc2)C(C)=CC(=O)C=C1C | ? | 13µM* | 0% | 8% | 34
Cc1cc(C(=O)COC(=O)c2cnccn2)c(C)n1-c1ccc(Br)cc1 | ? | -9% | 8% | -7% | 13
O=C(NC12CC3CC(CC(C3)C1)C2)c1ccc(Br)o1 | ? | -8% | -11% | -24% | 15
O=C1OC[C@H]2CCCN2C(=O)[C@@H](CC(=O)N(CCO)Cc2ccccc2)C/C=C\C[C@H]1Cc1ccc(F)cc1 | 18µM* | 13µM* | 2% | -4% | -23
COc1ccc(OC)c(N(CC(=O)NC2CC3CCC2C3)S(=O)(=O)c2ccccc2)c1 (centres undefined) | ? | ? | -1% | -1% | -67*
Cc1[nH]c(=O)c(S(=O)(=O)c2ccccc2)c(C)c1Cl | 10% | -15% | 8% | 0% | 7
COc1ccc(CNC(=O)CNC(=O)CNS(=O)(=O)c2ccc(C)c(C)c2)cc1 | 8% | 0% | 3% | -1% | 26
Cc1ccc(NC(=O)CNc2ccc(N3CCOCC3)cc2)cc1S(=O)(=O)N(C)C | -5% | 3% | 11% | -1% | 28

Source: PubChem (National Center for Advancing Translational Sciences (NCATS))
